# Compound activity as filed in PubChem BioAssay.
# Pf growth 48h: P. falciparum growth inhibition at 48 hours (one generation); P. falciparum luciferase growth in erythrocytes, 48 h; Potency, µM (titrated, usually from 28.7 µM), for inactives: at the highest dose activity change, negative = inhibition, usual class: inhibitors; 310,000 tested, 5.9% active; further: potency means the concentration at half of the fitted maximal effect
#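 In quantitative HTS format, infected erythrocytes bearing luciferase-reporter parasites were treated for a single generation at 37 C. Luminescence after adding detection reagent served as the growth measure.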
# HCMV inh: blocks human cytomegalovirus replication; HFF cells, HCMV-luciferase reporter, 72 h; stronger effect = lower value; 410,000 tested, 4.5% active; activity change, negative = inhibition, % at 57.5 µM; in the data active means activity change below about -60%; inconclusive means no clear call, values can overlap the other calls; inactive means above about -39%
#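 Two compound doses tested in HFFs infected with HCMV-luciferase, MOI 1 PFU/cell, 72 h at 37C. Lysate luminescence read with OneGlo; data normalized against buffer-only and 10uM Salinomycin inhibitor controls.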
# Pf growth 96h: P. falciparum growth inhibition at 96 hours; P. falciparum luciferase reporter growth, 96 h; 320,000 tested, 6.9% active; AID 504834; Potency, µM (highest dose often 28.7 µM), for inactives: top-dose activity change, negative = inhibition, actives largely listed as inhibitors; further: potency means the concentration at half of the fitted maximal effect
#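 Delayed-death screen, second-generation endpoint: infected erythrocytes, 2% hematocrit, 0.05% parasitemia final; 96 hours at 37 C, 5% CO2; luciferase detection reagent; luminescence decrease equals reduced growth.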
# HCV inhibitor: HCV inhibition. AID 651820. 340,000 tested, 3.4% active. Huh7.5.1 HCVcc-Cre infection, luciferase reporter, 44 h. Potency, µM (highest dose often 41.8 µM), without a hit: at the top dose activity change, negative = inhibition, hits mostly inhibitors; further: potency means the concentration at half of the fitted maximal effect
#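 Cells seeded at 1,000/well and cultured 4 h, then compounds added followed by HCVcc-Cre virus (~0.5 moi). After 44 h further culture, luciferase substrate was added, plates held 15 min at room temperature, and luminescence read for 15 sec.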
# Numbers without * were called inactive; ? = inconclusive; . = not tested or not shown; + = active, no number; [ ] = remark or other dose. Hits are enriched below; roughly 13% of the tested compounds scored in any of these assays. Unless noted, the call rests on the fitted dose curve; in most records, active means well fitted inhibition curve with a large enough effect; inconclusive means small, poorly fitted or top-dose-only effect, or another doubt; inactive means no such curve, though single readings can be large or run the other way. On the % scale 0 is the no-effect control and ±100 the full control effect.
SMILES,Pf growth 48h,HCMV inh,Pf growth 96h,HCV inhibitor
Cc1ccc(Nc2sc(C(=O)c3ccc(F)cc3)c(N)c2S(=O)(=O)c2ccc(C)cc2)cc1,.,-8,.,.
Cc1ccc(C(=O)Nc2cnc3ccccc3c2)cc1,.,-81*,-89%,-14%
CCn1c2ccc(C)cc2c2nnc(SCCN3CCOCC3)nc21,2%,?,32%,-5%
CC(C)CN1C(=O)c2ccc(NC(=O)c3ccco3)cc2C1=O,-8%,-4,?,1%
COc1ccc(N2CCN(C(=O)c3cccc(NC(=O)c4nsc5ccccc45)c3)CC2)cc1,.,33,.,.
CCOc1ccccc1NC(=O)[C@@H](NC(=O)c1cccc(S(=O)(=O)N2CCOCC2)c1)C(C)C,13µM*,-22,?,12%
CC1C2CCC3C4CC=C5CC(N(C)C)CC[C@@]5(C)C4CC[C@@]32CN1C (some centres not stated),15µM*,.,?,.
Cc1ccnc(SCCn2c(N3CCC(C)CC3)nc3c2c(=O)n(C)c(=O)n3C)n1,.,-16,.,-1%
COc1ccc(NC(=O)c2nc(SC)ncc2Cl)cc1,19%,0,16%,-4%
Cc1ccc(-c2cc3ncc4c(n3n2)-c2ccccc2OC4)cc1,.,112,.,.
COc1ccc(C)cc1NC(=O)n1ncc2cc(Cl)ccc21,11%,.,3.3µM*,3%
CCc1ccc(CNC(=O)COc2cc(=O)n(CC)c3ccccc23)cc1,.,11,.,.
COc1ccc(-n2c(COc3cccc4ccccc34)nnc2SCC#N)cc1,13µM*,19,-13%,?
COc1ccc(C(=O)Nc2ccc3nc(C)sc3c2)cc1S(=O)(=O)N1CCOCC1,.,-21,.,.
CCOC(=O)[C@]12Cc3c(cc(OC)c(OC)c3OC)[C@H]1N(C(C)C)C(=O)c1ccccc12,.,-100*,.,.
Cc1ccc(CN(C(=O)c2ccccc2F)c2ccccn2)o1,.,-3,.,.
CCc1ccc(-c2nc(CS(=O)CC(=O)NC3CCCCCC3)c(C)o2)cc1 (configuration not stated),21%,-25,8.3µM*,-18%
C[C@@H](NC(=O)c1ncn(Cc2ccccc2)c1C(=O)N[C@H](C)c1ccccc1)c1ccccc1,13µM*,26,?,?
COc1ccc(OC)c(NC(=O)c2ccc(Cl)cc2)c1,-7%,30,-14%,-30%
CCOC(=O)c1sc(NC(=O)c2nc3ncccn3n2)c(C(=O)OC(C)C)c1C,.,-2,.,.
CC(C)CN(C)Cc1c(C(=O)N2CCc3ccccc3C2)nc2ccc(Cl)cn12,7.4µM*,-8,?,?
COCCn1c(SCC(=O)/C=C2\N(C)c3ccccc3C2(C)C)nnc1-c1ccncc1,-20%,-75*,?,?
Oc1c(Br)cc(Br)cc1CN1CCN(Cc2ccccc2)CC1,1.9µM*,1,.,5%
O=C(Nc1ccc(-c2nc3ccccc3[nH]2)cc1)c1ccc2c(c1)OCO2,9.3µM*,-5,5.2µM*,?
Cc1nn(-c2ccccc2)c(C)c1C(=O)NCc1ccc(F)cc1,-8%,?,12%,5%
SMILES,Pf growth 48h,HCMV inh,Pf growth 96h,HCV inhibitor
CCc1ccc(OCc2cc(=O)n3c4c(sc3n2)CCCC4)cc1,.,-1,.,.
COc1ccc(C(=O)N/N=C/c2ccc(OC(=O)c3ccccc3)cc2)cc1,15%,53,72%,10%
O=C(C1=C[C@@H](c2ccc(C(F)(F)F)cc2)C[C@@H](OCCCCO)O1)N1CCN(Cc2ccc3c(c2)OCO3)CC1,?,.,9.3µM*,-14%
O=C(NC1CCCCC1)c1ccccc1NC(=S)NC(=O)C1CC1,-23%,-5,1%,-8%
CCC(NC(=O)c1cc(COc2ccc(F)cc2Cl)on1)c1ccncc1 (configuration not stated),-1%,?,-6%,4µM*
Cc1ccc(S(=O)(=O)N2CCOCC2)cc1NC(=O)CN1CCN(C)CC1,-22%,0,-23%,35%
CCS(=O)(=O)N1CC(=O)N(c2ccc(Cl)cc2)C(C)(C(=O)NC2CCCCC2)C1 (configuration not stated),.,0,.,.
CCCCN(C)C(=O)C1CCN(CCCc2ccccc2)CC1,2.3µM*,18,.,3%
Nc1nc(CN2CCN(C(c3ccccc3)c3ccccc3)CC2)nc(Nc2ccccc2)n1,8.3µM*,70,4.7µM*,?
Cc1ccc(CNC(=O)CSc2nc3n[nH]c(C)c3c(=N)n2-c2cccc(C)c2)cc1,.,-37,9.3µM*,?
O=C(COc1ccc(F)cc1)Nc1nc(-c2ccccn2)cs1,?,-25,?,?
CCOc1ccc(NC(=O)c2cnc3sc(N4CCOCC4)nn3c2=O)cc1,.,-11,.,.
Cc1cccc(NC(=O)C2CCN(S(=O)(=O)c3cccc4nsnc34)CC2)c1C,.,-3,.,.
Cc1cccc(N2CCN(C(=O)Cc3c(C(=O)O)c(C)cn3C)CC2C)c1 (configuration not stated),.,-8,.,.
CCOC(=O)[C@]12Cc3cc(C)ccc3[C@H]1N(Cc1ccccc1)C(=O)c1ccccc12,.,-13,.,-12%[8.37 µM]
COc1ccc(NS(=O)(=O)c2ccc(N3CCOCC3)c(NC(=O)c3ccco3)c2)cc1,?,-22,-18%,-27%
COc1ccc(C)cc1-n1nnnc1SCc1cc(=O)n2cc(C)ccc2n1,?,-72*,1%,?
Cc1ccc(C(=O)N2CCN(C)CC2)cc1S(=O)(=O)N1CCCCCC1,-28%,12,2.3µM*,1%
CSc1ccccc1NC(=O)CN(c1cccc(C)c1)S(C)(=O)=O,-21%,53,.,1%
COc1ccc([C@H]2CC(=O)C=C(c3cccc(F)c3OC)C2)cc1,13%,-4,33%,?
CCOC(=O)C(Cc1ccccc1)(Nc1ccccc1OC)C(O)c1ccccc1Br (configuration not stated),.,-5,.,.
Cc1ccc2c(c1)N(C(=O)CCC(=O)NCc1ccccc1)CC(C)O2 (configuration not stated),-3%,-31,?,-4%
CN1CCN(c2sc(S(C)(=O)=O)nc2S(=O)(=O)c2ccc(Cl)cc2)CC1,?,-80*,12µM*,6%
ON=C1c2ccccc2-c2ccc(O)cc21,.,-30,.,?
Fc1ccccc1-c1nc2ccccc2[nH]1,5%,36,13µM*,-4%
SMILES,Pf growth 48h,HCMV inh,Pf growth 96h,HCV inhibitor
Cc1cc(C)c2c(=O)cc(C(=O)NCCc3ccc(S(N)(=O)=O)cc3)oc2c1,.,12,.,.
CCN(CCCNC(=O)c1cc2c(=O)[nH]c3ccccc3c2s1)c1ccccc1,.,-81*,.,.
COc1ccc(Nc2cc3c(cn2)cc(-c2cccc(C(F)(F)F)c2)n3C)c(OC)c1,.,-1,.,.
N#Cc1ccc(Nc2nc(-c3ccc(O)cc3O)cs2)cc1C(F)(F)F,?,.,?,11µM*
COc1cc(C#Cc2c(-c3cncn3C)n(C)c3ccc(-c4ccc(CN5CCOCC5)cc4)cc23)cc(OC)c1,.,-10,.,11µM*
CCOc1cccc2sc(N(CCN(C)C)C(=O)c3cc4ccccc4cc3OC)nc12,?,-39,-23%,14µM*
O=C(CSc1nc2ccccc2nc1N1CCOCC1)N1CCN(c2ccccc2)CC1,9.3µM*,-16,?,?
Cc1ccc(C)c(Cn2nc3c4ccccc4n(Cc4ccccc4)cc-3c2=O)c1,13µM*,22,10%,0%
COc1ccc(OC(C)C(=O)Nc2ccc([N+](=O)[O-])cc2)cc1 (configuration not stated),?,-7,15µM*,1%
